From PubChem BioAssay (EPA / NIEHS)
Results filed as inconclusive are left out. Activity calls are given as the source filed them. How the source made its calls: active means hit-call score of the fitted dose curve at least 0.9, where 1 is the maximum; inconclusive means response in the unintended direction; inactive means score below 0.9.

biological target: human Casein Kinase 1-delta (CK1D), CSNK1D (gene 1453) (UniProt P48730); experiment: NVS_ENZ_hCK1D: NovaScreen (NVS) Enzymatic Assay for human Casein Kinase 1-delta (CK1D) (AID 2283148)
Experimental: NVS_ENZ_hCK1D is a biochemical, single-readout assay that uses extracted gene-proteins in a cell-free assay. Measurements were taken 1 hour after chemical dosing in a 384-well plate.NVS_ENZ_hCK1D is one of one assay component(s) measured or calculated from the NVS_ENZ_hCK1D assay. It is designed to make measurements of enzyme activity, a form of enzyme reporter, as detected with fluorescence intensity signals by Fluorescence and electrophoretic mobility shift technology.Data from the assay component NVS_ENZ_hCK1D was analyzed into 1 assay endpoint. This assay endpoint, NVS_ENZ_hCK1D, was analyzed in the positive analysis fitting direction relative to DMSO as the negative control and baseline of activity. Using a type of enzyme reporter, loss-of-signal activity can be used to understand changes in the enzymatic activity as they relate to the gene CSNK1D. Furthermore, this assay endpoint can be referred to as a primary readout, because this assay has produced multiple assay endpoints where this one serves a enzymatic activity function. To generalize the intended target to other relatable targets, this assay endpoint is annotated to the kinase intended target family, where the subfamily is serine/threonine kinase.
Binding assays used specific radioligands (tritiated, iodinated) with non-radioactive competitive displacement ligands in agonist or antagonist protocols (as indicated) and various reference compounds and inhibitors to titrate specific binding to receptors and transporters. Most enzyme assays (CYPs, kinases, phosphatases, proteases, HDACs) used recombinant protein and specific substrates (fluorescence mostly, some colorimetric and radioactive) and inhibitors, followed by a biochemical separation of substrate and product. All assays for the biochemical HTS were initially run in duplicate at a single concentration (10 uM for CYP450 assays and 25 uM for all others). Assay-chemical combinations meeting a pre-defined threshold (e.g., 30% inhibition and other criteria defined below) were then run in singleton concentration-response format with maximum concentration of 20 uM for CYPs and 50 uM for all others. Each assay was run with positive and negative controls, and concurrent controls on every plate. The follow-up (secondary) screen tested active chemical-pairs in concentration series, as well as a few additional assays not tested in the primary screen, some selected negative inactives, and several cases re-run in the concentration series for confirmatory purposes.

Sequence of human Casein Kinase 1-delta (CK1D), CSNK1D (gene 1453) (P48730 whole entry, looked up): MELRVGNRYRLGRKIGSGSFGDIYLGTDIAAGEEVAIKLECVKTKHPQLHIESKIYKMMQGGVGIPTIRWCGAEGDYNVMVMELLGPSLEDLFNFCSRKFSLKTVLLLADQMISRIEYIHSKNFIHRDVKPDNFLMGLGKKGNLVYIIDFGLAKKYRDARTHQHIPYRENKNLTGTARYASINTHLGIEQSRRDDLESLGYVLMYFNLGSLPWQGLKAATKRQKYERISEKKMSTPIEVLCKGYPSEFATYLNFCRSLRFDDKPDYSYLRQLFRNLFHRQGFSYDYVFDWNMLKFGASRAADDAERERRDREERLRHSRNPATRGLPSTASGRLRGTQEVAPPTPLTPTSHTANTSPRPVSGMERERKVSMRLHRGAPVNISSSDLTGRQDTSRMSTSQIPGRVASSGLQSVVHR

| Compound | outcome | AC50 |
| --- | --- | --- |
| C1=CCCC=CCCC=CCC1 | inactive | – |
| COc1ccc(/C=C/S(=O)(=O)NC(=O)c2ccc(C)cc2Cl)cc1 | – | 30.5 µM (active) |
| CCOC(=O)COc1ccc2c(c1)CC(NCC(O)c1cccc(Cl)c1)CC2 (stereo not drawn) | inactive | – |
| O=C(O)c1cccc(Oc2ccccc2)c1 | inactive | – |
| O=C(O)CCN(C1(C(=O)NO)CCCC1)S(=O)(=O)c1ccc(Oc2ccc(F)cc2)cc1 | inactive | – |
| Cn1c(=O)cc(Oc2ccc(F)cc2F)c2cnc(NCC(C)(C)O)nc21 | – | 0.0119 µM (active) |
| Nc1nc2ncc(CNc3ccc(C(=O)N[C@@H](CCC(=O)O)C(=O)O)cc3)nc2c(=O)[nH]1 | – | 11.4 µM (active) |
| O=C(O)c1cccc(N(Cc2cccnc2)c2ccc(OC(F)F)c(OC(F)F)c2)c1 | – | 10.9 µM (active) |
| Cc1[nH]cnc1C[C@H]1CCc2c(C)c3ccccc3n2C1=O | – | 13.9 µM (active) |
| COc1ccc2sc(C(=O)Nc3nnn[nH]3)c(OC(C)C)c2c1 | – | 0.385 µM (active) |
| CN(C)c1ccc(N=NS(=O)(=O)O)cc1 | inactive | – |
| Cn1c(=O)c2c(ncn2C)n(C)c1=O | inactive | – |
| Cc1ccc(N)cc1O | inactive | – |
